# Screening results: PubChem, ICCB-Longwood Screening Facility, Harvard Medical School
# Many of the other results were omitted from the sample, so hits are more common in it than they were.
# Sa growth inh: inhibitors of Staphylococcus aureus growth at 42 °C; S. aureus RN4220 growth, OD600, 20 h; stronger effect = lower value; relative growth, % (no concentration beside the values); actives 0.53% (n = 170,000); AID 720641;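 active = relative growth at most 50% at the other temperature and 20+ points below 30 °C, or under 10% at both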
# Sa helicase inh: blocks Staphylococcus aureus DNA helicase. purified S. aureus helicase, fluorescence unwinding assay. inhibition, % (no concentration beside the values). actives 0.05% (n = 120,000). AID 485395; in the data active = inhibition above about 25%, passing the limit was not always enough;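 note: 0% = mean of negative control wells and 100% = mean of positive control wells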
# The depositor's hits bear a star; nt = no result shown.
SMILES,Sa growth inh,Sa helicase inh
CCS(=O)(=O)c1ncc(Cl)c(C(=O)N2CCN(c3cccc(Cl)c3)CC2)n1,7.0*,nt
O=C(c1ccc(COc2cccc3ccccc23)cc1)N1CCCCC1,81,2
COc1cccc(OC)c1Cn1nnc2c(=O)[nH]c(C3CCN(C(=O)c4ccccc4)CC3)nc21,11,nt
O=C(COCc1cc(-c2ccco2)on1)N1CCCCC1,103,18
Cn1nc(C(=O)N2CCCc3ccccc32)c2ccccc2c1=O,94,-1
CCCc1cc(=O)n2[nH]cc(-c3ccc(Cl)cc3)c2n1,-0.6*,36
COC(=S)Nc1cccc(C(F)(F)F)c1,94,nt
C=CCN(CC=C)S(=O)(=O)c1ccc(C(=O)Nc2nnc(-c3ccc(OC)cc3)o2)cc1,89,18
Cc1ccc(C)c(NC(=O)CN(C)C(=O)COc2ccccc2C#N)c1,92,-11
CCOc1ccc(NC(=O)C2NC(=O)CC2c2ccccc2)cc1 (stereo not given),89,10
CCOC(=O)Cc1c[nH]c2ccccc12,95,4
O=C(/C=C(\O)c1ccccc1)C(F)(F)C(F)F,-0.8*,3
CC[C@H]1OC(=O)[C@H](C)[C@@H](O[C@H]2C[C@@](C)(OC)[C@@H](O)[C@H](C)O2)[C@H](C)[C@@H](O[C@@H]2O[C@H](C)C[C@H](N(C)C)[C@H]2O)[C@](C)(O)C[C@@H](C)CN(C)[C@H](C)[C@@H](O)[C@]1(C)O,-0.9*,nt
Cc1ccc(NC(=O)c2ccn(C(=O)Nc3cccc(Cl)c3)n2)cc1,45*,17
COC(=O)c1sc(N2CCCC2)c(C#N)c1-c1cccs1,103,nt
CC1(C)SC(CNC(=O)Cc2ccccc2)NC1C(=O)O (stereo not given),103,nt
O=C(O)c1cccc2cc[nH]c12,107,5
Nc1ccccc1SCc1ncc(C(F)(F)F)cc1Cl,103,nt
NNC(=O)COc1ccccc1,105,nt
CN1C(=O)CC(C(=O)Nc2ccc(C(=O)O)cc2)SC1=Nc1ccc(Cl)cc1 (stereo not given),92,nt
CCOc1ccc(/C=N/N2C(=O)NC(C)(CC)C2=O)c(O)c1 (stereo not given),100,-17
CSC(N)=NCc1ccco1,106,nt
O=C1C=C(c2ccccc2)C(=O)c2ccccc21,3.8*,nt
NNc1nc(NN)nc(Nc2cccc(C(F)(F)F)c2)n1,77,9
O=C(CCCN1C(=O)S/C(=C\C=C\c2ccccc2)C1=O)Nc1cccc(O)c1,nt,-2
SMILES,Sa growth inh,Sa helicase inh
Cc1cc2oc(=O)cc(Cn3ccsc3=N)c2cc1C(C)C,50*,6
CCN1C(=O)c2ccccc2S(=O)c2ccc(C(=O)N3CCc4ccccc4C3)cc21 (stereo not given),111,3
COC(=O)C1=C(C)NC(C)=C(C(=O)OC)C1C(=O)OCC(=O)Nc1cccc2nsnc12,73,4
COc1ccc(Cn2nnc3c(=O)[nH]c(C4CCN(C(=O)c5ccc(C)cc5)CC4)nc32)cc1OC,10,nt
CC(C)(C)c1csc(NC(=O)CSC2=NCCS2)n1,88,-3
Cc1nc2c(C(=O)NCCC(C)C)c[nH]n2c(=O)c1Cl,101,8
Nc1ncc(Cc2cccc(Cl)c2)s1,111,10
O=C(Nc1ccc(Cl)cc1)C1CCCCC1,111,3
O=C(Nc1ccc(F)cc1F)N1CCC2(CC1)C(=O)NCN2c1ccccc1,80,-7
O=C(NCN1CCC(Cc2ccccc2)CC1)c1nc(-c2ccncc2)no1,95,-13
CSc1cccc(-c2nnc(NC(=O)c3ccc4c(c3)OCCO4)o2)c1,7.7*,nt
Cc1nn(CCC(=O)Oc2ccc(Cl)cc2)c(C)c1Cl,92,-3
CCc1ccc(Nc2c3c(nc4ccccc24)CCC3)cc1,6.7*,18
Cc1cccc(Cn2nnc3c(=O)[nH]c(C4CCN(C(=O)c5ccccc5F)CC4)nc32)c1,103,nt
CC1CCC(N(C)c2nc(C(F)(F)F)nc3ccccc23)CC1 (stereo not given),63,12
CCn1c2ccccc2c2cc(NC(=O)C(C)OC(=O)c3cccn3C)ccc21 (stereo not given),80,-19
CC1CCN(Cn2nc(-c3ccc4c(c3)OCO4)oc2=S)CC1,42*,-7
CCOC(=O)CSC1=C(C#N)C(c2ccccc2Cl)C(C(=O)Nc2ccccc2OC)=C(C)N1 (stereo not given),82,3
CC(C)N1C(=O)CN(NC(=O)c2cc3c(s2)CCCC3)C1=O,90,-10
CCc1ccc(NC(=O)CC2C(=O)OCCN2CC)cc1 (stereo not given),47,nt
O=C(/C=C1/Sc2ccccc2N(Cc2ccccc2F)C1=O)N1CCCC1,98,-4
CCN1/C(=C/C2=CC(=O)CC(C)(C)C2)Sc2ccccc21,1.0*,-76
O=C(NC1Cc2ccccc2C1)c1ccc2nonc2c1,108,nt
CC(C)N=C(N)/N=C(\N)Nc1ccc(Cl)cc1,94,nt
CC(=O)N=Nc1c2[nH]c3ccccc3nc-2c2ccccc12,7.6*,17
SMILES,Sa growth inh,Sa helicase inh
CSc1nc2ccccc2n1C(=O)c1cccs1,nt,-19
CCN(CC)CC(O)COc1ccc(C(C)(C)CC)cc1C(C)(C)CC (stereo not given),-0.7*,-3
Cc1ccc2nc(-c3ccc(N=Cc4ccc[nH]4)cc3)sc2c1,91,6
O=C(O)CCc1nnc(-c2ccccc2)o1,91,6
O=C(/C=C/C(=O)c1ccc2ccccc2c1)c1ccccc1,-0.4*,3
NC(=S)NNc1ccc(F)cc1,70,18
Cc1ccc(C)n1-c1ccsc1C(=O)O,46*,35
NC(=O)/C=C/C(=O)Nc1ccccc1Cl,21,nt
CC1=NN(c2nc3ccccc3s2)C(=O)C1CCC(C)C (stereo not given),1.9*,-3
Cc1cccc(NC(=S)NC2CCCC2)c1,121,-6
Cc1ccc2nc(NC(=O)OC(C)(C)C)sc2c1,70,11
CCN1C(=O)/C(=C\c2ccc(-c3ccc(Cl)c(C(=O)O)c3)o2)SC1=S,-0.7*,-80
Cc1ccccc1Cn1nnc2c(=O)[nH]c(C3CCN(C(=O)c4ccc(F)cc4)CC3)nc21,19,nt
O=C1C(Sc2ncn[nH]2)=C/C(=N/S(=O)(=O)c2ccc(Cl)cc2)c2ccccc21,1.2*,24
CCOC(=O)CC(C)(O)c1ccccc1 (stereo not given),107,2
CC(C)(C)c1ccc(NC(=O)COC(=O)Cc2ccsc2)cc1,97,-1
C=C(C)C1Cc2cc3ccc(=O)oc3cc2O1 (stereo not given),103,1
O=C(O)Cc1nc2ccccc2s1,-0.3*,-18
CCN1CCc2c(OC)cccc2C1=O,94,4
O=S(=O)(Nc1ccc(O)c2ccccc12)c1ccccc1,5.0*,2
